Laboratory results from PubChem BioAssay (NCI).
Compounds without any hit were thinned out: in the full panel of roughly 83,000, 20% have a hit.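 Plates (96-well) were seeded with cells, treated with compound at one concentration, and incubated for 48 hours before percent growth was determined.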 Calls of active or inactive are those of the source. The calls were made as follows: active = growth percent below 10; inactive = the rest.

Columns and labels:
Experiment in all cases: NCI-60 one-dose screen, 48 h (100 = growth as untreated, 0 = no growth, -100 = all killed)
Conditions in all cases: 10 µM unless noted
SR leukemia = system: SR leukemia
RPMI-8226 leukemia = system: RPMI-8226 leukemia
OVCAR-8 ovarian = system: OVCAR-8 ovarian
OVCAR-5 ovarian = system: OVCAR-5 ovarian
SK-OV-3 ovarian = system: SK-OV-3 ovarian
IGROV1 ovarian = system: IGROV1 ovarian
OVCAR-3 ovarian = system: OVCAR-3 ovarian
NCI/ADR-RES ovarian = system: NCI/ADR-RES ovarian
T-47D breast = system: T-47D breast
BT-549 breast = system: BT-549 breast
MDA-MB-435 melanoma = system: MDA-MB-435 melanoma
SW-620 colon = system: SW-620 colon
MCF7 breast = system: MCF7 breast
HCT-116 colon = system: HCT-116 colon
HCC-2998 colon = system: HCC-2998 colon
KM12 colon = system: KM12 colon
HS 578T breast = system: HS 578T breast
OVCAR-4 ovarian = system: OVCAR-4 ovarian

Measured: growth

C=CC(=O)N[C@H](/C=C/C(=O)OCC)Cc1ccc(-c2cc(Cl)cc(Cl)c2)cc1
inactive: SR leukemia 68.7% | RPMI-8226 leukemia 73.8% | OVCAR-8 ovarian 76.6% | OVCAR-5 ovarian 95.5% | SK-OV-3 ovarian 94.6% | IGROV1 ovarian 93% | OVCAR-3 ovarian 89.5% | NCI/ADR-RES ovarian 81.8% | T-47D breast 57.7% | BT-549 breast 84.6% | MDA-MB-435 melanoma 96.1% | SW-620 colon 91.7% | MCF7 breast 82.8% | HCT-116 colon 72.1% | HCC-2998 colon 94.6% | KM12 colon 89.8%

COc1ccc(C(=O)c2cc(OC)c(OC)c(OC)c2)cc1/C=C/C(=O)c1ccc2c(c1)OCO2
inactive: OVCAR-8 ovarian 19.4% | SK-OV-3 ovarian 36.6% | IGROV1 ovarian 16.9% | HS 578T breast 54% | T-47D breast 33.1% | MDA-MB-435 melanoma 21.6% | MCF7 breast 19.8%
active: SR leukemia -10.3% | RPMI-8226 leukemia -3.8% | OVCAR-5 ovarian -16.7% | OVCAR-3 ovarian 1.03% | NCI/ADR-RES ovarian 5.77% | BT-549 breast -10.4% | SW-620 colon -35.4% | HCT-116 colon -78.6% | KM12 colon -12%

Cn1c(C(N)=O)cc2c1-c1nc(NC3CCCCC3)ncc1CCC2
inactive: SR leukemia 92.5% | RPMI-8226 leukemia 93.5% | OVCAR-8 ovarian 88.1% | OVCAR-5 ovarian 64.6% | SK-OV-3 ovarian 91.3% | IGROV1 ovarian 113% | OVCAR-3 ovarian 97.1% | HS 578T breast 58.5% | NCI/ADR-RES ovarian 91.5% | BT-549 breast 80.7% | MDA-MB-435 melanoma 96.5% | SW-620 colon 89.7% | MCF7 breast 90.6% | HCT-116 colon 88.1% | HCC-2998 colon 97.5% | KM12 colon 104%

C=CCn1c(C)nc2ccc(Nc3nc(Nc4ccc(F)cc4)nc4ccccc34)cc21
inactive: SR leukemia 22.4% | OVCAR-8 ovarian 33.4% | OVCAR-5 ovarian 81.3% | OVCAR-4 ovarian 48.3% | SK-OV-3 ovarian 98.6% | IGROV1 ovarian 51.1% | OVCAR-3 ovarian 51.2% | HS 578T breast 54.4% | NCI/ADR-RES ovarian 38.4% | T-47D breast 35% | BT-549 breast 59.2% | MDA-MB-435 melanoma 57.1% | SW-620 colon 46.1% | MCF7 breast 26.1% | HCT-116 colon 26.9% | HCC-2998 colon 80.6% | KM12 colon 36.6%

CCC(c1ccc(OC)cc1)C(CC)c1ccc(O)c(CN2CCCC2)c1 (stereo not given)
inactive: OVCAR-8 ovarian 36.7% | OVCAR-5 ovarian 63% | OVCAR-4 ovarian 31.7% | SK-OV-3 ovarian 34.5% | OVCAR-3 ovarian 20.3% | HS 578T breast 12.4% | NCI/ADR-RES ovarian 18.7% | HCT-116 colon 35.9% | KM12 colon 27.9%
active: SR leukemia -43% | T-47D breast -33% | BT-549 breast 2.58% | MDA-MB-435 melanoma -31.6% | SW-620 colon 0.333% | MCF7 breast -44.4% | HCC-2998 colon -83%

CC/C=C\C[C@H](O)C/C=C1/C(=O)C(Cl)=C[C@@H]1C/C=C\CCCC(=O)OC
inactive: HS 578T breast 35.2% | NCI/ADR-RES ovarian 14%
active: SR leukemia 1.41% | RPMI-8226 leukemia -12.2% | OVCAR-8 ovarian 1.69% | OVCAR-5 ovarian -30% | SK-OV-3 ovarian 8.03% | IGROV1 ovarian -12.6% | OVCAR-3 ovarian -87.8% | T-47D breast -16.9% | BT-549 breast -85.5% | MDA-MB-435 melanoma -43.7% | SW-620 colon -55.3% | MCF7 breast -71.2% | HCT-116 colon -83.7% | HCC-2998 colon -92.1% | KM12 colon -81.5%

CC[C@H](C)[C@@H]1NC(=O)[C@H]([C@@H](C)O)NC(=O)C(Cc2ccccc2)NC(=O)[C@@H]2CCCN2C(=O)C(C(C)C)NC(=O)C(Cc2ccccc2)NC(=O)CNC(=O)[C@@H]2CCCN2C1=O (stereo not given in full)
active: RPMI-8226 leukemia 7.56%
inactive: SR leukemia 20.1% | OVCAR-8 ovarian 68.3% | OVCAR-5 ovarian 89.9% | SK-OV-3 ovarian 78.4% | IGROV1 ovarian 63.6% | OVCAR-3 ovarian 57.6% | HS 578T breast 59.2% | NCI/ADR-RES ovarian 64.5% | MDA-MB-435 melanoma 74% | SW-620 colon 68.3% | MCF7 breast 67.4% | HCT-116 colon 18.8% | HCC-2998 colon 88.2% | KM12 colon 59.2%

COc1ccc(C(=O)/C=C/c2cc(C(=O)c3cc(OC)c(OC)c(OC)c3)ccc2OC)cc1
active: SR leukemia 6.69%
inactive: RPMI-8226 leukemia 14.6% | OVCAR-8 ovarian 43.8% | OVCAR-5 ovarian 45% | SK-OV-3 ovarian 90% | IGROV1 ovarian 62.2% | OVCAR-3 ovarian 60.6% | NCI/ADR-RES ovarian 26.5% | T-47D breast 68% | BT-549 breast 73.7% | MDA-MB-435 melanoma 51.8% | SW-620 colon 13.8% | MCF7 breast 20.9% | HCT-116 colon 19.8% | HCC-2998 colon 93.1% | KM12 colon 40.6%

COc1ccc([N+](=O)[O-])c(/C=C/C(=O)c2ccccn2)c1
active: HCT-116 colon 1.9%
inactive: SR leukemia 26.5% | RPMI-8226 leukemia 52.6% | OVCAR-5 ovarian 90.5% | OVCAR-4 ovarian 72.2% | SK-OV-3 ovarian 96% | IGROV1 ovarian 60.8% | OVCAR-3 ovarian 86.1% | HS 578T breast 91.4% | T-47D breast 91.8% | BT-549 breast 94.2% | MDA-MB-435 melanoma 94.5% | SW-620 colon 16.9% | MCF7 breast 67% | HCC-2998 colon 120% | KM12 colon 84.5%

COc1ccc(NC(=O)CSc2nc3ccccc3c(=O)n2Cc2cc(OC)c(OC)c(OC)c2)cc1
inactive: SR leukemia 82.3% | RPMI-8226 leukemia 86% | OVCAR-8 ovarian 91.9% | OVCAR-5 ovarian 102% | IGROV1 ovarian 99% | HS 578T breast 96.1% | NCI/ADR-RES ovarian 84% | T-47D breast 84% | BT-549 breast 89.1% | MDA-MB-435 melanoma 101% | SW-620 colon 104% | MCF7 breast 93.8% | HCT-116 colon 89.5% | HCC-2998 colon 109% | KM12 colon 97.7%
